This is a sample that favours compounds with a hit; in the whole collection about 5.6% have one here.
PHOSPHO1 inh – inhibitors of human PHOSPHO1 phosphatase | Q8TCT1 | recombinant PHOSPHO1, absorbance phosphatase assay | inhibition, % at 13.3 µM | actives 1.1% (n = 290,000) | AID 1565; in the data active = inhibition above about 60%
Target sequence (Q8TCT1 whole entry, looked up): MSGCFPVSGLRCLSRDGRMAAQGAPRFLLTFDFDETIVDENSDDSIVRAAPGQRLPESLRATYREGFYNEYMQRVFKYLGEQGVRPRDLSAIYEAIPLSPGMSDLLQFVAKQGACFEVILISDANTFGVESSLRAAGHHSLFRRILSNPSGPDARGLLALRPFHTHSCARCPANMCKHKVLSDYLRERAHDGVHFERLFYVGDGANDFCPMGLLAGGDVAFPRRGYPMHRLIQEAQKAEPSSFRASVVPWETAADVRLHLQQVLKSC
PfGluPho inh – PfG6PD (Plasmodium falciparum) enzyme inhibition; PfGluPho enzyme, NADPH resazurin-diaphorase fluorescence; actives 0.78% (n = 350,000); inhibition, % at 20 µM;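 active = inhibition reaching at least a set limit at 20 µM in the primary screen, cut at about 59% in these data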
ALR inh – inhibitors of human sulfhydryl oxidase ALR | inhibition, % (concentration not given with the values) | AID 485317 | actives 3.8% (n = 290,000) | purified ALR, DTT oxidation, H2O2 HRP-luminol luminescence;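 active = mean replicate inhibition above about 79%, with every replicate also reaching it, limit read from the data; inconclusive = only one of the two criteria met; inactive = mean below limit and not every replicate reaching it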
Target sequence (P55789 whole entry, looked up): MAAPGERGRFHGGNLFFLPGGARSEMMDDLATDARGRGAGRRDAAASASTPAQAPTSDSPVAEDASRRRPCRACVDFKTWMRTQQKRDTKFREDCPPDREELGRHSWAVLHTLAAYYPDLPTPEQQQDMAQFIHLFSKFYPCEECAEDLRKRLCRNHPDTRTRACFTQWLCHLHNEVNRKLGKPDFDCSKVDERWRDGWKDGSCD
H9c2 protect – protects H9c2 cardiomyocytes from peroxide injury; H2O2 injury protection, ATPLite, 2 h; protection from H2O2 cell death, % at 20 µM; actives 0.63% (n = 360,000);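 active = compounds giving at least 50% protection of heart cells from peroxide-induced death in the single-dose screen, raw or plate-pattern-corrected value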
M18AAP inhibitor – PfM18AAP enzyme inhibition; inhibition, % at 7.35 µM; recombinant PfM18AAP, H-Glu-NHMec fluorogenic cleavage; actives 1.2% (n = 290,000);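 active = inhibition above the campaign mean inhibition over all tested compounds plus 3 SD, cut at about 28% in these data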
Hits are given with their value; – = inactive; ? = inconclusive; · = no result given.

SMILES	PHOSPHO1 inh	PfGluPho inh	ALR inh	H9c2 protect	M18AAP inhibitor
Cc1ccc(C=Nc2ccccc2C(N)=O)o1	–	–	–	–	–
COc1ccc(-c2cc(-c3ccc(O)cc3)nc(N)c2C#N)cc1OC	–	–	–	56	–
O=C(O)COc1ccccc1/C=N/NC(=O)CSc1nnc(SCc2cccc3ccccc23)s1	–	–	97	–	–
O=C(Cc1ccc(Cl)cc1)NNC(=S)NC(=O)c1cccs1	–	–	98	–	–
Cc1ccc(NC(=O)COC(=O)[C@@H]2CC(O)CN2S(=O)(=O)c2ccc3c(c2)OCCO3)cc1 (stereo partly specified)	·	–	–	–	·
Cn1nc(C(=O)OCC(=O)Nc2ccc(C(N)=O)cc2)c2ccccc2c1=O	·	–	–	–	·
CN(C)c1ccc(C(C(=O)NC2CCCCC2)N(Cc2ccco2)C(=O)c2snc(C(N)=O)c2N)cc1 (stereo unspecified)	–	–	–	53	–
CCOC(=O)N1CCC(N2C(=O)c3ccccc3C2Nc2cc(OC)c(OC)c(OC)c2)CC1 (stereo unspecified)	–	–	–	117	–
CC(=O)Nc1cccc(NC(=O)CSc2nc(=O)n(Cc3ccncc3)c3c2CCC3)c1	·	–	98.9	–	·
C=CCn1c(=O)/c(=C/c2ccc(C)o2)s/c1=C(/C#N)C(=O)c1ccccc1	83	–	–	–	–
Cc1ccc(S(=O)(=O)NC(=O)C2(C)CCN2C(=O)C2CCCCC2)cc1 (stereo unspecified)	·	·	·	–	·
O=C(CCCn1cncn1)N1CCCC(Nc2ccc(F)cc2)C1 (stereo unspecified)	–	–	98	–	–
O=C(OCc1ccccc1)Oc1cncc(C(=O)O)c1	–	–	98	–	–
COc1ccc(S(=O)(=O)N2CCCCC2c2cc(C(=O)NCc3cccnc3)no2)cc1 (stereo unspecified)	·	·	·	–	·
COC(=O)c1cc(NCc2cccs2)ccc1N1CCOCC1	–	–	100	–	–
Cc1ccc2nc(/N=C(\N)NC(=O)N3c4ccccc4Sc4ccccc43)nc(C)c2c1	–	–	–	–	–
CCSc1nc2c(c(=O)[nH]c(=O)n2C)n1C/C=C(/C)Cl	–	–	–	–	–
S=c1nc[nH]c2c1[nH]c1ccc(Cl)cc12	–	–	–	–	–
Cc1c(P(=S)(c2ccccc2)c2ccccc2)[n+]2ccccc2n1CCc1ccccc1	·	·	·	–	·
Nc1ccccc1OCCOCCOCCOc1ccccc1N	–	–	97	–	–
Cc1ccc2[nH]c(=O)c(CN(CCc3ccccc3)Cc3nnnn3CC3CCCO3)cc2c1 (stereo unspecified)	–	–	–	–	–
CCCCc1nc(N2CCOCC2)c(C#N)c2c1COC(C)(C)C2	–	–	100	–	–
Cc1csc(NC(=O)CSc2nc3ccccc3c(=O)[nH]2)n1	–	–	98.6	–	–
Cc1cccc(C)c1NC(=O)CSc1ncnc2nc[nH]c12	–	–	–	–	–
O=C(N/N=C/c1ccc(Cl)cc1Cl)c1cccc(N2CCCC2=O)c1	–	–	–	–	–
SMILES	PHOSPHO1 inh	PfGluPho inh	ALR inh	H9c2 protect	M18AAP inhibitor
Cc1cccc(N(Cc2ccccc2)C(=O)C2CCN(C(=O)c3ccccc3C)CC2)c1	·	–	–	–	·
CCN(CC)c1ccc(/C=N/Nc2ccccc2)c(O)c1	91	–	?	–	–
Cc1ccc(-n2c(-c3ccccc3)n[nH]c2=S)cc1	–	–	–	–	–
O=C(c1ccccc1NS(=O)(=O)c1ccc([N+](=O)[O-])cc1[N+](=O)[O-])N1O[C@@H]2C=C[C@H]1C2	·	–	·	–	·
Cc1ccc2ccccc2c1C(O)c1ncc(-c2ccc(Cl)cc2)[nH]1 (stereo unspecified)	·	·	·	–	·
NC(=O)CSc1nc2ccccc2c(=O)n1Cc1ccco1	–	–	–	–	–
COc1cccc(/C=N/Nc2ccc(S(=O)(=O)O)cc2)c1O	92	–	–	–	–
CC(C)(C)C(=O)/C=c1\s/c(=C\c2ccc(-c3ccc([N+](=O)[O-])cc3)o2)c(=O)n1CC(=O)NC(N)=O	–	–	?	52	–
Cc1cc(C)n(-c2cc(-n3nc(C)cc3C)ncn2)n1	–	–	·	–	–
C=C(C)CSc1nc2nc(C)c(Br)cc2[nH]1	83	·	–	–	–
CCN(CC(=O)Nc1ccc(NC(C)=O)cc1)C(=O)CN1C(=O)NC(C)(c2ccc3ccccc3c2)C1=O (stereo unspecified)	·	–	·	–	·
Nc1ncc(Br)cc1S(=O)(=O)NC1CCCCC1	72	–	–	–	–
N#Cc1cccc2c1-c1ccccc1/C2=N/NC(N)=O	–	–	·	56	–
CCCCn1nc(C(=O)N(CC(C)C)c2c(N)n(CCCC)c(=O)[nH]c2=O)c2ccccc2c1=O	·	–	·	–	·
COc1ccc(Cn2c(CO)cnc2SCC(=O)Nc2cccc(NC(C)=O)c2)cc1	–	–	99	–	–
CC(Oc1ccccc1)C(=O)Nc1ccc(F)c(S(=O)(=O)N2CCOCC2)c1 (stereo unspecified)	·	–	·	–	·
Cc1cc2nc(-c3cccnc3SCC(=O)NC(C)C)[nH]c2cc1C	–	–	–	–	–
O=C(CSc1ncccc1-c1nc2ccccc2[nH]1)N1CCN(c2ccccc2F)CC1	88	–	–	–	–
COCCCN(C(=O)CSCc1c(C)noc1C)c1c(N)n(Cc2ccccc2)c(=O)[nH]c1=O	·	–	–	–	·
CCOc1ccc2c(c1)n(CO)c(=S)n2CO	–	–	99.8	–	–
Cc1nnc(NC(=O)c2ccc(F)c(S(=O)(=O)N3CCOCC3)c2)s1	·	–	–	–	·
COc1cc2c(cc1OC)CN(c1ccc([N+](=O)[O-])cc1C#N)CC2	–	–	87	–	–
COc1cc(-c2cc(O)c(-c3ccc4ccccc4n3)c(=O)[nH]2)cc(OC)c1OC	·	–	·	62	·
Cc1nc(Nc2ccc(O)cc2)c2c3c(sc2n1)CCCC3	–	–	98	–	–
COc1cc(C)c(C(=O)Oc2cc(C)c(C(=O)O)c(O)c2C)c(O)c1C(=O)O	·	–	–	–	·
SMILES	PHOSPHO1 inh	PfGluPho inh	ALR inh	H9c2 protect	M18AAP inhibitor
O=C(Nc1nnc(-c2cccs2)o1)c1cccc(Oc2ccccc2)c1	–	–	·	53	–
CCOc1ccc(NC(=O)CN(C)C(=O)C(C)N2C(=O)c3ccccc3C2=O)cc1OCC (stereo unspecified)	·	–	–	–	·
O=C(Cn1cnc2ccccc21)N/N=C/c1ccccn1	–	–	99.4	–	–
CC(=O)Nc1ccc(N2C(=O)CSC2c2ccc([N+](=O)[O-])cc2)cc1 (stereo unspecified)	–	–	?	–	–
CN1CCN(C(=O)C(N)Cc2ccccc2)CC1 (stereo unspecified)	63	–	–	–	–
O=C(NNc1ccccc1[N+](=O)[O-])Nc1ccc(Cl)c(Cl)c1	–	–	–	–	–
Cc1cccc(N2C(=NC(=O)c3ccccc3)SC3CS(=O)(=O)CC32)c1 (stereo unspecified)	–	–	–	–	–
CCOC(=O)c1ccc2c(c1)nc(SCC(=O)c1ccco1)n2CC	79	–	–	–	–
O=C1c2ccccc2C(=O)N1c1nccs1	·	–	·	–	·

Screening data (PubChem)
